Reference: PubChem BioAssay (NCATS)
Records with an inconclusive call do not appear. A call without a number means that no potency is given here. Where a structure was tested more than once in an assay, its records may differ in their call. Activity calls are given as the source filed them. Unless noted, calls come from the whole dose curve; as a rule, active = well fitted curve in the direction sought with a large enough effect; inconclusive = small, poorly fitted or top-dose-only effect, or another doubt; inactive = no such curve, though single readings can be large; an effect the other way counts as inactive or inconclusive.

How the values were obtained:
[1] = target: Alpha-galactosidase (Coffea arabica) (UniProt Q42656); assay: Counterscreen for Glucocerebrosidase Inhibitors: qHTS Assay for Coffee Bean alpha-Galactosidase at pH 5.9 (AID 998); details: coffee bean alpha-galactosidase enzyme assay; series mostly up to 76.9 µM
Alpha-galactosidase (Coffea arabica), sequence (Q42656 whole entry, looked up): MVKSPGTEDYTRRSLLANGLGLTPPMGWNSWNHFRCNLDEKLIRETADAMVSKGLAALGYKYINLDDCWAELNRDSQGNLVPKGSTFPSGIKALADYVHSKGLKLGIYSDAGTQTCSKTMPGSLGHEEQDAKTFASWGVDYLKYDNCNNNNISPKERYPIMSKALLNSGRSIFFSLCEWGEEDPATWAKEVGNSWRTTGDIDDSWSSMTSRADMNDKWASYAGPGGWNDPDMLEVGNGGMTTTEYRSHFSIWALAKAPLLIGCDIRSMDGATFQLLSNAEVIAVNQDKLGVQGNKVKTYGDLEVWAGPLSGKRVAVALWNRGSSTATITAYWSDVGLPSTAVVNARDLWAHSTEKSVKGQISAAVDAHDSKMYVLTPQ
Procedure, shortened: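 Green coffee bean enzyme (2 nM) with 4-methylumbelliferyl alpha-D-galactopyranoside (80 uM) in 50 mM citric acid, 0.005% Tween-20, pH 5.9, 20 min at room temperature; compounds 0.7 nM–77 uM. Stopped at pH 10, fluorescence Ex365/Em440; Hill-fit AC50.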

[2] = Cell Viability - LYMP2-023 (AID 975); details: LYMP2-023 lymphoblastoid cell viability; series mostly up to 92.2 µM; note: nearly all actives have a fitted effect of over 55% in size; note: potency is the fitted concentration of half-maximal effect
Procedure, shortened: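 LYMP2-023 human lymphoblastoid cells, 2500/well, preincubated 5 hr at 37 C, then compound-treated 24 hr at 37 C in complete medium. CellTiter-Glo luminescence (ATP) after 30 min at room temperature; AC50 from Hill-equation fits; tetraoctylammonium bromide positive control.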

[3] = Cell Viability - LYMP2-025 (AID 976); details: LYMP2-025 lymphoblastoid cell viability; series mostly up to 92.2 µM; note: potency is the fitted concentration of half-maximal effect
Procedure, shortened: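 Human lymphoblastoid LYMP2-025 cells, 2500/well, exposed 24 h at 37 C in complete medium in 1536-well qHTS. Viability as cellular ATP by CellTiter-Glo luminescence; AC50 from Hill fits of concentration-response data.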

[4] = Cell Viability - LYMP2-002 (AID 977); details: LYMP2-002 lymphoblastoid cell viability, qHTS; series mostly up to 92.2 µM;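 note: compound exposure lasted 24 h at 37 °C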; note: potency is the fitted concentration of half-maximal effect
Procedure, shortened: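 Human lymphoblastoid LYMP2-002 cells, 2500 per well, exposed to compounds for 24 h at 37 C in complete medium; viability read as intracellular ATP by CellTiter-Glo luminescence, AC50 from Hill fits.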

[5] = Cell Viability - LYMP2-006 (AID 978); details: LYMP2-006 lymphoblastoid cell viability, qHTS; series mostly up to 92.2 µM; note: nearly all actives have a fitted effect of over 60% in size; note: potency is the fitted concentration of half-maximal effect
Procedure, shortened: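 Human lymphoblastoid cells (LYMP2-006), 2500/well in complete medium, were treated with compound for 24 hr at 37 C. Cellular ATP was read by CellTiter-Glo luminescence after 30 min, and AC50 values came from Hill-equation fits of concentration-response data.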

[6] = Cell Viability - LYMP2-007 (AID 979); details: LYMP2-007 lymphoblastoid cell viability; series mostly up to 92.2 µM;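 note: cells exposed to compound for 24 h before reading; nearly all actives have a fitted effect of over 60% in size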; note: potency is the fitted concentration of half-maximal effect
Procedure, shortened: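 Human lymphoblastoid LYMP2-007 cells (2500/well) preincubated 5 h at 37 C, then treated 24 h at 37 C in complete medium. Viability by CellTiter-Glo ATP luminescence after 30 min at room temperature; AC50 from Hill fits.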

[7] = Cell Viability - LYMP2-008 (AID 980); details: LYMP2-008 lymphoblastoid cell viability, qHTS; series mostly up to 92.2 µM; note: nearly all actives have a fitted effect of over 60% in size; note: potency is the fitted concentration of half-maximal effect
Procedure, shortened: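 LYMP2-008 lymphoblastoid cells (2500/well) plated 5 h, then treated 24 h at 37 C in complete medium. Viability read as intracellular ATP by CellTiter-Glo luminescence after 30 min at room temperature; AC50 from Hill fits.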

[8] = Cell Viability - LYMP2-012 (AID 982); details: LYMP2-012 lymphoblastoid cell viability qHTS; series mostly up to 92.2 µM;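 note: cellular ATP by luciferase luminescence where a drop means cytotoxicity; cells exposed to compound for one day before reading; nearly all actives have a fitted effect of over 55% in size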; note: potency is the fitted concentration of half-maximal effect
[9] = Cell Viability - LYMP2-014 (AID 983); details: LYMP2-014 lymphoblastoid cells, viability qHTS; series mostly up to 92.2 µM; note: nearly all actives have a fitted effect of over 50% in size; note: potency is the fitted concentration of half-maximal effect
Procedure, shortened: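 LYMP2-014 human lymphoblastoid cells, 2500/well, treated 24 h at 37 C in complete medium; viability by CellTiter-Glo ATP luminescence after 30 min at room temperature. AC50 from Hill fits of qHTS concentration-response; tetraoctylammonium bromide positive control.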

[10] = Cell Viability - LYMP2-016 (AID 984); details: LYMP2-016 lymphoblastoid cell viability, qHTS; series mostly up to 92.2 µM; note: nearly all actives have a fitted effect of over 55% in size; note: potency is the fitted concentration of half-maximal effect
Procedure, shortened: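 Human lymphoblastoid LYMP2-016 cells, 2500 per well, treated with compounds for 24 h at 37 C. Viability read as intracellular ATP by CellTiter-Glo luminescence after 30 min at room temperature; AC50 from Hill fits of concentration-response.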

[11] = Cell Viability - LYMP2-018 (AID 985); details: LYMP2-018 lymphoblastoid cells, viability (qHTS); series mostly up to 92.2 µM;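 note: compound exposure lasted 24 hr at 37 °C; nearly all actives have a fitted effect of over 50% in size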; note: potency is the fitted concentration of half-maximal effect
Procedure, shortened: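 Human lymphoblastoid LYMP2-018 cells, 2500/well, settled 5 hr at 37 C then exposed to compound 24 hr at 37 C; intracellular ATP measured by CellTiter-Glo luminescence. AC50 from Hill-equation concentration-response fits.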

[12] = Cell Viability - LYMP2-020 (AID 986); details: series mostly up to 92.2 µM; note: nearly all actives have a fitted effect of over 55% in size; note: potency is the fitted concentration of half-maximal effect
Procedure, shortened: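 Human lymphoblastoid LYMP2-020 cells (2500/well) preincubated 5 h at 37 C, then treated 24 h at 37 C. Viability measured as intracellular ATP by CellTiter-Glo luminescence after 30 min at room temperature; AC50 from Hill fits.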

[13] = Cell Viability - LYMP2-022 (AID 987); details: LYMP2-022 lymphoblastoid cell viability; series mostly up to 92.2 µM; note: nearly all actives have a fitted effect of over 55% in size; note: potency is the fitted concentration of half-maximal effect
Procedure, shortened: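 LYMP2-022 lymphoblastoid cells (2500/well, complete medium) were treated with compounds for 24 hours at 37 C; intracellular ATP was then read by CellTiter-Glo luminescence after 30 min at room temperature. AC50 values were derived from Hill-equation fits.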

[14] = Cell Viability - LYMP2-024 (AID 988); details: LYMP2-024 lymphoblastoid cell viability; series mostly up to 92.2 µM; note: nearly all actives have a fitted effect of over 60% in size; note: potency is the fitted concentration of half-maximal effect
Procedure, shortened: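 Human lymphoblastoid LYMP2-024 cells (2500/well) rested 5 hr, then treated with compound for 24 hr at 37 C in complete medium. Viability was measured as intracellular ATP by CellTiter-Glo luminescence. AC50 values came from Hill-equation fits.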

[15] = Cell Viability - LYMP2-026 (AID 989); details: LYMP2-026 lymphoblastoid cell viability, qHTS; series mostly up to 92.2 µM; note: nearly all actives have a fitted effect of over 50% in size; note: potency is the fitted concentration of half-maximal effect
Procedure, shortened: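 Human lymphoblastoid LYMP2-026 cells, 2500/well, exposed to compound 24 h at 37 C in complete medium. Viability as intracellular ATP by CellTiter-Glo luminescence; AC50 from Hill fits of qHTS concentration-response.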

[16] = Cell Viability - LYMP1-002 - Assay at 24 hr (AID 993); details: LYMP1-002 lymphoblastoid cells viability; series mostly up to 92.2 µM; note: potency is the fitted concentration of half-maximal effect
Procedure, shortened: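 Human lymphoblastoid LYMP1-002 cells (2500/well) treated 24 h at 37 °C; viability as intracellular ATP by CellTiter-Glo luminescence. Tetraoctylammonium bromide as positive control; AC50 from Hill-equation fits of qHTS concentration-response.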

[17] = Cell Viability - LYMP1-002 - Assay at 40 hr (AID 994); details: LYMP1-002 lymphoblastoid cell viability; series mostly up to 92.2 µM; note: nearly all actives have a fitted effect of over 60% in size; note: potency is the fitted concentration of half-maximal effect
Procedure, shortened: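 LYMP1-002 human lymphoblastoid cells (2500/well, complete medium) were treated with compounds for 40 hr at 37 C. Intracellular ATP was measured by CellTiter-Glo luminescence, and AC50 values came from Hill-equation fits of concentration-response data; tetraoctylammonium bromide was the positive control.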

[18] = target: Alpha-galactosidase A (Homo sapiens) (UniProt P06280); assay: Counterscreen for Glucocerebrosidase Inhibitors: qHTS Assay for Human alpha-Galactosidase at pH 4.5 (AID 992); details: purified enzyme, fluorogenic substrate; series mostly up to 76.9 µM
Alpha-galactosidase A (Homo sapiens), sequence (P06280 whole entry, looked up): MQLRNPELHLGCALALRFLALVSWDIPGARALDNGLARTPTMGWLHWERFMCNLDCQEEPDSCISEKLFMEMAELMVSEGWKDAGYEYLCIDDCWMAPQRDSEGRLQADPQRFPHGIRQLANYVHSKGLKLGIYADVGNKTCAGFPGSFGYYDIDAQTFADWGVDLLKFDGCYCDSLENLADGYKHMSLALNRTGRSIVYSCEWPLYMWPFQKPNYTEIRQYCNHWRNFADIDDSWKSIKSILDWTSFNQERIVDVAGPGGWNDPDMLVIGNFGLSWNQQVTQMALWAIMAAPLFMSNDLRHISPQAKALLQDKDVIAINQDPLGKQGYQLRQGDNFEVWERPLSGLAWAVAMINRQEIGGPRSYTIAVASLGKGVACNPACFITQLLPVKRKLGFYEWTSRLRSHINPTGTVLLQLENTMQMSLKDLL
Procedure, shortened: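 Concentration-response curves (0.7 nM to 77 uM final) were modeled with the Hill equation to give AC50. Reactions: 2 nM enzyme, 80 uM fluorogenic alpha-galactoside, pH 4.5 citric acid buffer, 20 min, room temperature.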

[19] = target: alpha-glucosidase (Oryza sativa, rice) (UniProt Q653V4); assay: Counterscreen for Glucocerebrosidase Inhibitors: qHTS Assay for Rice alpha-Glucosidase at pH 5.0 (AID 997); details: rice alpha-glucosidase enzyme activity; series mostly up to 76.9 µM
Procedure, shortened: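 Rice alpha-glucosidase (4 nM final) with 400 uM 4-methylumbelliferyl-alpha-D-glucopyranoside in citrate buffer pH 5.0, 20 min at room temperature, stopped at pH 10; fluorescence 365/440 nm, compounds 0.7 nM–77 uM, AC50 from Hill fits.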

[20] = Validation of Assay for Modulators of Lamin A Splicing (AID 1459; active = well fitted curve in the direction sought with a large enough effect in the signal ratio; the % refers to the signal ratio;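 note: cells exposed to compound for two days before reading; ratio rise marks activators and ratio drop marks inhibitors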); details: Lamin A splicing dual RFP/GFP fluorescence reporter; series mostly up to 9.22 µM
Procedure, shortened: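 S3 HeLa stably expressing lamin A-EGFP splicing minigene and DsRed2, 600 cells/well in Opti-MEM with 2% FBS, treated 48 h at 37C; laser-scanning cytometry gives GFP/RFP total intensity ratio; ancitabine positive control, 0.5% DMSO vehicle.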

O=C(Nc1ccc([N+](=O)[O-])cc1Cl)c1cc(Cl)ccc1O
outcome [1]: inactive

CNC(=O)Oc1cccc2ccccc12
Potency [2]: inactive
Potency [3]: inactive
Potency [4]: inactive
Potency [5]: inactive
Potency [6]: inactive
Potency [7]: inactive
Potency [8]: inactive
Potency [9]: inactive
Potency [10]: inactive
Potency [11]: inactive
Potency [12]: inactive
Potency [13]: inactive
Potency [14]: inactive
Potency [15]: inactive
Potency [16]: inactive
Potency [17]: inactive

COc1cc2c(cc1OC)-c1cc(=Nc3c(C)cc(C)cc3C)n(C)c(=O)n1CC2
outcome [1]: inactive

CN1[C@@H]2CC[C@H]1CC(OC(=O)c1cc(Cl)cc(Cl)c1)C2 (some centres undefined)
outcome [18]: inactive
outcome [19]: inactive

O=C(CCl)c1ccc(Cl)cc1Cl
Potency [2]: 6.31 µM (active)
Potency [3]: 7.94 µM (active)
Potency [4]: 7.94 µM (active)
Potency [5]: 7.94 µM (active)
Potency [6]: 5.01 µM (active)
Potency [7]: 7.94 µM (active)
Potency [8]: 3.16 µM (active)
Potency [9]: 5.01 µM (active)
Potency [10]: 5.01 µM (active)
Potency [11]: 3.16 µM (active)
Potency [12]: 5.01 µM (active)
Potency [13]: 2 µM (active)
Potency [14]: 2.51 µM (active)
Potency [15]: 6.31 µM (active)
Potency [16]: 15.8 µM (active)
Potency [17]: 25.1 µM (active)

C=Cc1c(C)c2cc3[nH]c(cc4nc(cc5nc(cc1[nH]2)C(C)=C5CCC(=O)O)C(CCC(=O)O)=C4C)c(C)c3C=C
outcome [1]: inactive

CC1=C(C)C(=O)C(CCCCC#CCCCC#CCO)=C(C)C1=O
outcome [1]: inactive

C[N+](C)(C)CCOC(=O)CCC(=O)OCC[N+](C)(C)C
outcome [1]: inactive

CCCn1cnc2c1c(=O)n(CCCCC(C)=O)c(=O)n2C
outcome [1]: inactive

Oc1c(Br)cc(Br)cc1Br
Potency [2]: inactive
Potency [3]: inactive
Potency [4]: inactive
Potency [5]: inactive
Potency [6]: inactive
Potency [7]: inactive
Potency [8]: inactive
Potency [9]: inactive
Potency [10]: inactive
Potency [11]: inactive
Potency [12]: inactive
Potency [13]: inactive
Potency [14]: inactive
Potency [15]: inactive
Potency [16]: inactive
Potency [17]: inactive

COC(=O)C1=CCCN(C)C1
outcome [18]: inactive
outcome [19]: inactive

COc1ccc(C(=O)N2CCCC2=O)cc1
outcome [18]: inactive
outcome [19]: inactive
outcome [1]: inactive

O=C(O)CN(CCOCCOCCN(CC(=O)O)CC(=O)O)CC(=O)O
outcome [1]: inactive

CCCCCCCCCCCC[N+](C)(C)CCOc1ccccc1
Potency [2]: 50.1 µM (active)
Potency [3]: 50.1 µM (active)
Potency [4]: 50.1 µM (active)
Potency [5]: 20 µM (active)
Potency [6]: 25.1 µM (active)
Potency [7]: 25.1 µM (active)
Potency [8]: 39.8 µM (active)
Potency [9]: 39.8 µM (active)
Potency [10]: 31.6 µM (active)
Potency [11]: 39.8 µM (active)
Potency [12]: 39.8 µM (active)
Potency [13]: 39.8 µM (active)
Potency [14]: 39.8 µM (active)
Potency [15]: 39.8 µM (active)
Potency [16]: 7.94 µM (active)
Potency [17]: 31.6 µM (active)

Oc1ccc(Cl)cc1Sc1cc(Cl)ccc1O
Potency [6]: 39.8 µM (active)
Potency [8]: 31.6 µM (active)
Potency [11]: 39.8 µM (active)
Potency [12]: 39.8 µM (active)
Potency [17]: 50.1 µM (active)

NC(=O)CN1CCCC1=O
outcome [18]: inactive
outcome [19]: inactive
outcome [1]: inactive

COc1ccc(CN(CCN(C)C)c2ccccn2)cc1
outcome [1]: inactive

Oc1cc(O)c2c(c1)O[C@H](c1ccc(O)c(O)c1)[C@H](O)C2
outcome [1]: inactive

Cc1[nH]c(=O)c(C#N)cc1-c1ccc2nccn2c1
outcome [1]: inactive

CCCCCCCCC(=O)NCc1ccc(O)c(OC)c1
outcome [18]: inactive
outcome [19]: inactive
outcome [20]: inactive

Cc1cc(C(C)(C)C)c(O)c(C)c1CC1=NCCN1
outcome [1]: inactive

CN(C(=O)CCCOc1ccc2[nH]c(=O)ccc2c1)C1CCCCC1
outcome [1]: inactive

O=C(O)c1nn(Cc2ccc(Cl)cc2Cl)c2ccccc12
outcome [18]: inactive
outcome [19]: inactive
outcome [20]: inactive

Cc1ccc(C(=O)Nc2ccc(S(=O)(=O)O)c3cc(S(=O)(=O)O)cc(S(=O)(=O)O)c23)cc1NC(=O)c1cccc(NC(=O)Nc2cccc(C(=O)Nc3cc(C(=O)Nc4ccc(S(=O)(=O)O)c5cc(S(=O)(=O)O)cc(S(=O)(=O)O)c45)ccc3C)c2)c1
outcome [1]: inactive

COP(=O)(OC)OC=C(Cl)Cl
Potency [2]: inactive
Potency [3]: inactive
Potency [4]: inactive
Potency [5]: inactive
Potency [6]: inactive
Potency [7]: inactive
Potency [8]: inactive
Potency [9]: inactive
Potency [10]: inactive
Potency [11]: inactive
Potency [12]: inactive
Potency [13]: inactive
Potency [14]: inactive
Potency [15]: inactive
Potency [16]: inactive
Potency [17]: 12.6 µM (active) and inactive

C[N+](C)(C)CCCCCCCCCC[N+](C)(C)C
outcome [1]: inactive

C[C@H](N)[C@H](O)c1ccc(O)c(O)c1
outcome [18]: inactive
outcome [19]: inactive
outcome [1]: inactive

COC(=O)C1=C(C)NC(C)=C(C(=O)OC)C1c1ccccc1[N+](=O)[O-]
Potency [6]: 39.8 µM (active)
Potency [13]: 50.1 µM (active)
Potency [14]: 39.8 µM (active)
Potency [16]: 50.1 µM (active)
Potency [17]: 39.8 µM (active)

CCc1cccc2c3c([nH]c12)C(CC)(CC(=O)O)OCC3 (centres undefined)
outcome [1]: inactive
